The sequences below were run against TRIM48 (assay: pooled miR-30 sensor sort-seq; sequence = guide strand). Conditions: shRNA.
Also: reference of the scale not given here.

Row | Sequence | sensor-assay potency score (higher = more potent)
1 | TTTCTCTGCTGTATTGTCTTTA | -0.0647
2 | TTAACAGCTTCTCCCAGTGTTC | -1.29
3 | TTCTCAAATCTCCACATCGGAA | -1.49
4 | AAACCGAACCTATTTGTCCTGT | 0.0588
5 | ATGTCGTTCTTAACACACCCAA | -1.03
6 | AACATCTTCTTTGTCTCCCTGT | 0.214
7 | TTCTCTGCTGTATTGTCTTTAT | -1.43
8 | TTTCTTTAACAGCTTCTCCCAG | -0.688
9 | TGTCGTTCTTAACACACCCAAG | -1.51
10 | TGCTGTATTGTCTTTATGCATT | -1.57
11 | TTCTTTAACAGCTTCTCCCAGT | -0.186
12 | TTCTCTGATTTTCACAAGCTTT | -1.29

Each sequence was assayed against TRIM50 in the same assay as above. Conditions: shRNA.

Row | Sequence | sensor-assay potency score (higher = more potent)
13 | TTCGCCCTGCTCATAGTGCAGG | -1.35
14 | TGAACTTGTGGTGGTCCTCATT | -1.36
15 | TTCCGGATGAACTTGTGGTGGT | -0.035
16 | TAGTCGAAGCGCTCAGGCTGGC | -0.915
17 | TCATAGTGCAGGTAGAGCCCGA | -0.353
18 | TGGAACTTCCGGATGAACTTGT | -0.0502
19 | TCCAACTTGAGAGGCTCCGGGG | -1.47
20 | TGCTGTAGTCGAAGCGCTCAGG | -1.06
21 | AAAACTTTCCGGAAGAGCCTTT | -0.209
22 | TTGTGGTGGTCCTCATTGCCGA | -1.14
23 | TTGGGCAGGGAGCTGCTGCCGT | -1.11
24 | TTCAGCTTGCCCTTACGGCTGG | -0.338

What follows are sequences tested against TRIM54 in the same assay as above. Conditions: shRNA.

Row | Sequence | sensor-assay potency score (higher = more potent)
25 | TAGTCTGGCACACCTCCTCCAT | -1.55
26 | TTGTCCTCGATAGTCTGGCACA | -1.37
27 | TAACAACTGCTTCTGCCTCCGG | -0.255
28 | TTGGAGAACATCTCCAGGCAGA | -0.654
29 | TTGCCTGCCACCAGCATCGCGA | -1.1
30 | TCCATCTGTGTGATCACTGCTT | -0.164
31 | TCGCTGAGCTCACTCTTCTGGC | -0.97
32 | TTATTGATCAGCTCCTTGGCCT | -0.188
33 | TGGTTTGGAGAACATCTCCAGG | -1.46
34 | AACAACTGCTTCTGCCTCCGGC | -0.512
35 | TTTAACAACTGCTTCTGCCTCC | 0.72
36 | TTTGGAGAACATCTCCAGGCAG | -0.659
